RAD54 branch = inhibitors of human RAD54 branch migration, primary screen, biochemical, fluorescence, single point; inhibition, % at 10.4 µM; hit rate 0.14% among 360,000; RAD54 Holliday junction branch migration, FAM/BHQ fluorescence; AID 602329, 2012;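 active = mean normalized replicate activity at least 40 and at least half of replicates scoring 40 or more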;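 note: inhibitors cause a drop in the FAM fluorescence signal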
Target sequence (Q92698 whole entry, looked up): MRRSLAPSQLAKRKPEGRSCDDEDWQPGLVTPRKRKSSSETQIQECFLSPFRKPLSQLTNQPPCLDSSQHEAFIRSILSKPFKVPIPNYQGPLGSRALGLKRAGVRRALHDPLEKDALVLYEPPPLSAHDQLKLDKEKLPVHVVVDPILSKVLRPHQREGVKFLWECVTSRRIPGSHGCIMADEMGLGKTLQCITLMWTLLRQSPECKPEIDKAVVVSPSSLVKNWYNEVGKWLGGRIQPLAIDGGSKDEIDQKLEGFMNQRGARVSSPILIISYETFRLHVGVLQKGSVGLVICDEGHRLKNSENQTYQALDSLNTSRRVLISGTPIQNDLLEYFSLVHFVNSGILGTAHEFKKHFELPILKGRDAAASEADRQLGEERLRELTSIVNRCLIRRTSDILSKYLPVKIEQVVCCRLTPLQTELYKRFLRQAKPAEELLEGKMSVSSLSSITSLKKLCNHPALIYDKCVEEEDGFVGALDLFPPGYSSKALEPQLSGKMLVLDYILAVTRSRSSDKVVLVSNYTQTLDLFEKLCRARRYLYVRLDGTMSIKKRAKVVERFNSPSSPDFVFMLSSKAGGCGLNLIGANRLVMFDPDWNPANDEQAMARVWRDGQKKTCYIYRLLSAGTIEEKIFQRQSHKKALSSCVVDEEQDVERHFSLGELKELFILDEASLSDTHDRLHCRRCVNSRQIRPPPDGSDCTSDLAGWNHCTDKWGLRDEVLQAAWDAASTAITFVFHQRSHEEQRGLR
Casp6 inh = human caspase-6 inhibitors, primary screen, biochemical, VEID-R110 fluorescence, single point, set 2; AID 686996, 2013; inhibition, % at 12.5 µM; hit rate 0.53% among 350,000; purified caspase-6, Z-VEID-R110 cleavage fluorescence; P55212;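 active = mean inhibition across replicates at least about 35%, with every replicate also reaching that limit, limit read from the data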
N-glyco inh = increase of ERlucT glycosylation luciferase signal, primary screen, N-linked glycosylation inhibitor project, D54 ERlucT cells, luminescence, set 2; D54 ERlucT glycosylation luciferase reporter, 24 h; percent of 100 nM tunicamycin response; reporter increase, % at 12.5 µM; hit rate 0.23% among 360,000; AID 588692, 2011;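 active = mean luciferase reporter signal, scaled so untreated is 0 and the glycosylation-blocking control 100, at or above a set limit in every replicate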;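 note: luciferase carries N-glycosylation sites so blocking glycosylation raises the light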
RAD52 inh = RAD52 DNA annealing inhibitors, primary screen, biochemical, FRET, single point, set 2. hit rate 0.46% among 360,000. inhibition, % at 18.7 µM. DNA repair protein RAD52 homolog (Homo sapiens), P43351. recombinant RAD52 DNA annealing, FRET fluorescence. AID 651710, 2012;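 active = every replicate showing at least 50% inhibition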
NSD2 HMT inh = NSD2 histone methyltransferase inhibitors, primary screen, biochemical, AlphaScreen, single concentration, set 2. NSD2 peptide methylation, 120 min. inhibition, % at 12.5 µM. Histone-lysine N-methyltransferase NSD2 (Homo sapiens), O96028. AID 743445, 2014. hit rate 0.54% among 310,000; in the data active = inhibition above about 50%
Of the large screens only hits and unclear results are named; the others gave an inactive call. A selection: hits, their analogues and other compounds. The true share with any hit is near 1.2%.

Cc1ccc([C@@H]2CC=C(C(=O)O)[C@H](c3ccc(C(C)(C)C)cc3)N2S(=O)(=O)c2ccc(C)cc2)cc1	Casp6 inh 46 (no result: NSD2 HMT inh)
COC(=O)[C@@H]1[C@@H](CO)[C@@H]2Cn3c(ccc(-c4ccccc4F)c3=O)[C@@H]2N1C(=O)c1cnccn1	none (no result: N-glyco inh, NSD2 HMT inh)
Cc1noc(C)c1NC(=O)Nc1ccc2c(c1)CC(=O)N([C@H](C)CO)C[C@H](C)[C@@H](CN(C)CC1CC1)O2	none (no result: N-glyco inh, NSD2 HMT inh)
COc1ccccc1NC(=O)N1CCCCN2[C@H](CO)[C@H](c3ccc(-c4ccc(C)cc4)cc3)[C@@H]2C1	none (no result: N-glyco inh, NSD2 HMT inh)
O=C(Cc1ccc([N+](=O)[O-])cc1)c1c(O)cc(O)cc1O	Casp6 inh 41
O=C(Nc1ccc(Cl)c(Cl)c1)N[C@H]1CC[C@@H](CCn2cc(C3CCCC3)nn2)O[C@H]1CO	none (no result: RAD54 branch, N-glyco inh, NSD2 HMT inh)
O=C1c2c(O)cccc2Cc2cccc(O)c21	none (no result: NSD2 HMT inh)
COc1ccc2c(c1)OC[C@H]1[C@H]2N2C(=O)c3cc(Br)ccc3NC(=O)[C@@]2(C)[C@H]1c1ccccc1	N-glyco inh 35.6 (no result: Casp6 inh, RAD52 inh, NSD2 HMT inh)
O=C(c1ccccc1F)N1C[C@H]2[C@@H](c3ccccc31)[C@H](CO)N2C(=O)c1cccnc1	none (no result: N-glyco inh, NSD2 HMT inh)
O=C(Cc1ccccn1)N1CC2(C1)[C@H](c1ccccc1)[C@@H](CO)N2C(=O)c1ccccc1	none (no result: RAD54 branch, N-glyco inh, NSD2 HMT inh)
CCCC(=O)N1CCC2(CC1)CN(C(=O)CC)[C@@H](CO)c1c2c2ccc(OC)cc2n1C	none (no result: RAD54 branch, N-glyco inh, NSD2 HMT inh)
CC(C)Nc1ccc(C(CC(N)=O)NC(=O)c2ccc(Br)cc2)cc1[N+](=O)[O-] (stereo not given)	N-glyco inh 49.4 (no result: NSD2 HMT inh)
C[C@@H]1CCCCO[C@@H](CN(C)Cc2ccc(C(=O)Nc3ccccc3N)cc2)[C@@H](C)CN([C@H](C)CO)C(=O)c2cc(NS(=O)(=O)c3ccccc3)ccc2O1	none (no result: RAD54 branch, N-glyco inh, NSD2 HMT inh)
Cc1ccc[n+](-c2[nH]c(=O)sc2/C=N/NC(=O)c2ccccc2[O-])c1	Casp6 inh 35 (no result: RAD54 branch)
O=C(CSc1c2c(nc3ccc(Cl)cc13)CCCC2)N1CCN(C(=O)c2ccco2)CC1	N-glyco inh 41.2 (no result: RAD54 branch)
C[C@@]12C(=O)Nc3cc(Cl)ccc3C(=O)N1[C@H]1c3cc(Br)ccc3OC[C@@H]1[C@@H]2c1ccccc1	none (no result: NSD2 HMT inh)
O=C(Oc1cccc(-n2cnnn2)c1)c1ccccc1Cl	Casp6 inh 46 (no result: RAD54 branch, NSD2 HMT inh)
NC(=O)C1CCN(C2=C(Cl)C(=O)c3ccccc3C2=O)CC1	N-glyco inh 78, NSD2 HMT inh 88 (no result: Casp6 inh, RAD52 inh)
Cc1ccc(-n2nc(-c3ccco3)cc2C(=O)O)cc1	Casp6 inh 55 (no result: RAD54 branch)
COC(=O)C[C@@H]1CC[C@H]2[C@H](COc3ccc(NC(=O)c4cnccn4)cc3C(=O)N2C)O1	none (no result: N-glyco inh, NSD2 HMT inh)
O=C(C[C@@H]1CC[C@@H]2[C@H](COC[C@@H](O)CN2S(=O)(=O)c2ccc(F)cc2)O1)NCC1CCCCC1	RAD52 inh 71.2 (no result: N-glyco inh, NSD2 HMT inh)
COc1cccc(/C=N/Nc2nc(C)cc(=O)[nH]2)c1OC	Casp6 inh 42
O=C(COC(=O)Cc1ccc(S(=O)(=O)N2CCOCC2)s1)Nc1ccc(F)cc1F	Casp6 inh 43
O=C(NC1CCCCC1)N[C@@H]1CC[C@H](CC(=O)N2CCOCC2)O[C@@H]1CO	none (no result: N-glyco inh, NSD2 HMT inh)
OC(COc1ccccc1)CN1CCN(CC(O)COc2ccccc2)CC1 (stereo not given)	none (no result: RAD54 branch)
CSCCC(NC(=O)c1cccc(C)c1)C(=O)OCC(=O)N1CCOCC1 (stereo not given)	none (no result: RAD54 branch, Casp6 inh, N-glyco inh, RAD52 inh)
Cc1c(CCC(=O)O)c(=O)oc2c(C)c(OCc3cc4c(cc3Cl)OCO4)ccc12	Casp6 inh 42.7
O=C(Nc1cc(F)ccc1F)N1CCCCN2[C@@H](CO)[C@@H](c3ccc(C4=CCCCC4)cc3)[C@@H]2C1	RAD52 inh 54.4 (no result: N-glyco inh, NSD2 HMT inh)
O=C(CCS(=O)(=O)c1ccc(Br)cc1)NC1CCCCCC1	Casp6 inh 60.7
N#CCN1C(=S)N=C(Nc2cccc(Cl)c2)C12CCCCC2	none (no result: RAD54 branch, Casp6 inh, RAD52 inh, NSD2 HMT inh)
Cc1noc(C)c1NC(=O)N(C)C[C@H]1Oc2ccc(NC(=O)CCC(F)(F)F)cc2C(=O)N([C@H](C)CO)C[C@H]1C	none (no result: N-glyco inh, NSD2 HMT inh)
Cn1c(CSCc2ccc(F)cc2)nnc1SCC(=O)Nc1nccs1	none (no result: Casp6 inh, RAD52 inh)
